Consider 55 compounds from ChEMBL document CHEMBL4513216, “Probing the Open Global Health Chemical Diversity Library for Multistage-Active Starting Points for Next-Generation Antimalarials” (ACS Infect Dis, 2020).

Out of some 69,000 compounds screened, about 8,600 (12%) showed an effect of 50% or more. The sample as a whole holds a higher share of strong results than the screen did.

For this assay, the system named is Plasmodium berghei. Nature of the assay: Screen against P. berghei liver stage (PbLuc), transformed with Luciferase, at 10uM. Format: functional, HepG2. The note with it: tested at 10 uM.
With `O=C(COc1cccc(F)c1)N1CCCCC1c1ccn2ccnc2n1` (stereo not given), the INHIBITION came out at 1.11%.

Consider `Cc1cc(NCCc2c[nH]cn2)nc(-c2cccnc2)n1`, for which the INHIBITION came to -14.1%.

With `CCc1nc(CN(C)C(=O)c2ccc(OCCCOC)nc2)cs1`, the INHIBITION stood at 82.5%.

As for `CN(CCNC(=O)c1cnc(-c2ccncc2)nc1)S(C)(=O)=O`, the INHIBITION amounted to 25.1%.

With `CC(=O)N1CCN([C@@H]2CC[C@@H](N(C)C(=O)C3CCCCC3)[C@H]2O)CC1`, the INHIBITION is reported as 39.7%.

`O=C(CCOc1ccccc1F)N1CCCCC1Cn1cccn1` (stereo not given): the INHIBITION was -21.5%.

In the case of `CC1CCCN(C(=O)c2ccc(-c3ccco3)o2)C1` (stereo not given), the INHIBITION was determined as -22.2%.

`CN1CCCC(c2cccc(Cc3ccccc3Cl)n2)C1` (stereo not given): the INHIBITION is reported as 51.7%.

`Cc1nn(C(C)C)c(C)c1NC(=O)Nc1cccnc1N1CCCC1`: the INHIBITION was 26.9%.

On to `CCc1c(C)sc2nc3n(CCN(C)C)nc(SC)n3c(=O)c12`, for which the INHIBITION is reported as 30.5%.

For `CCC(CNC(=O)Cc1cc(C)on1)Oc1cccc(F)c1` (stereo not given), the INHIBITION amounted to 54.5%.

As to `CN(C)[C@@H]1CCN(c2ncccn2)[C@H]1Cc1cccnc1`, the INHIBITION was determined as -31.4%.

Take `CCC[C@H]1CN(S(=O)(=O)c2ccc(CC)s2)C[C@@H]1N`: the INHIBITION came to 52.2%.

As to `Cc1cc(CN2CCN(Cc3ccc(C#N)cc3OC(F)F)CC2)no1`, the INHIBITION was 14.27%.

In the case of `CCc1nc(CC(=O)NCC(Cc2ccc(F)cc2)C(N)=O)cs1` (stereo not given), the INHIBITION was 48.2%.

For the compound `CC(C)N1CCN(C(=O)c2csc3nc(-c4ccc(Cl)cc4)cn23)CC1`, the INHIBITION is on record as 37.9%.

For the compound `CCc1nccn1CCC(=O)N1CC(=O)N(c2ccccc2C)CC1C` (stereo not given), the INHIBITION was 49.9%.

For the compound `Cc1ccnc(N2CCC(C(N)=O)CC2)n1`, the INHIBITION worked out at 63.4%.

For `CN(Cc1ccccc1OC(F)(F)F)C(=O)C1CC1`, the INHIBITION was 82.7%.

In the case of `O=C(COCc1ccccc1)N1CCCn2cncc2C1`, the INHIBITION is listed as 14.5%.

Turning to `Cc1ccc(C)c(NCc2nc3n(n2)CCCCC3)c1`, the INHIBITION is listed as 17.6%.

Regarding `NC(=O)Cn1cc(NC(=O)N2CCC(c3ccccc3)CC2)cn1`, the INHIBITION was found to be 31.65%.

On to `CN(C)C(=O)CN1CC[C@H]2CN(S(C)(=O)=O)C[C@@H]2C1=O`, for which the INHIBITION turned out to be -41.8%.

On to `Cn1cnc(S(=O)(=O)N2CCN(Cc3ccco3)CC2)c1Cl`, for which the INHIBITION is on record as 32.7%.

For the compound `COCC(=O)N1CC(c2n[nH]cc2C)C1`, the INHIBITION is recorded as -41.1%.

For the compound `CN(C)C(=O)NCC(=O)N1CCCC2(CCC(=O)N(CC3CC3)C2)C1` (stereo not given), the INHIBITION is 24.9%.

In the case of `CNc1nc(C2CCCN2C(C)=O)nc2c1CCN(CC1CC1)C2` (stereo not given), the INHIBITION worked out at -2.42%.

In the case of `COc1cccc(CNc2cnn(CC(F)F)c2)c1`, the INHIBITION came out at 8.53%.

For `CN(C)Cc1nn(C)c2c1CCN(C(=O)c1cccnc1)C2`, the INHIBITION was 17.4%.

In the case of `O=C([C@@H]1COC[C@H]2CN(C3CCOCC3)C[C@H]21)N1CCCCO1`, the INHIBITION is -3.1%.

As to `CCN(CC)C(=O)Cn1ccc2cc(NC(=O)COC)ccc21`, the INHIBITION is listed as -7.267%.

Consider `O[C@@H]1CCN(CC2CCOC2)[C@H]1Cc1cccnc1` (stereo not given in full), for which the INHIBITION worked out at 23.1%.

Regarding `N#Cc1c(Cl)nsc1NCc1ccnc(OCC(F)(F)F)c1`, the INHIBITION stood at 81.7%.

Take `CCc1cnc(CNC(=O)N2CCCC(c3ncc[nH]3)C2)s1` (stereo not given): the INHIBITION is listed as 40.6%.

Turning to `CC(C)[C@H](Nc1cc(-c2ccncc2)nc2ccnn12)C(N)=O`, the INHIBITION is given as 25.5%.

`CC(C)[C@@H]1CN(Cc2ccccn2)C[C@H]1NS(=O)(=O)N(C)C`: the INHIBITION is listed as 9.72%.

`COc1cc(/C=C/c2ncc(C(=O)O)s2)cc(Cl)c1O`: the INHIBITION is given as -20.9%.

For `CO[C@H]1CO[C@@]2(CCCN(C(=O)C3CC=CC3)C2)C1`, the INHIBITION was determined as 22.2%.

On to `COC(=O)N1CCN(Cc2ccccc2C(C)(C)C#N)CC1`, for which the INHIBITION is 39.2%.

With `CN(C)C(=O)CO[C@@H]1CC[C@H]2[C@H]1OCCN2c1ncc(F)cn1`, the INHIBITION is given as 64.3%.

For the compound `Cc1cc(N2CCN(Cc3ccc(-c4cc[nH]n4)o3)CC2)cc(C)n1`, the INHIBITION came out at 52.4%.

Take `CC(C)(C(=O)O)S(=O)(=O)c1ccc(Br)cc1`: the INHIBITION is recorded as 4.82%.

Take `COc1cc(N2C[C@H]3OCC[C@H]3[C@H](C(=O)N3CCCC3)C2)ncn1`: the INHIBITION came to 30.3%.

Take `CS(=O)(=O)N1C[C@H]2CN(CC3CC3)C(=O)[C@H]2C1`: the INHIBITION is 85.2%.

On to `CSc1ccc(C(C(=O)O)N2CCCC2)cc1` (stereo not given), for which the INHIBITION is given as 34.9%.

On to `CS(=O)(=O)N1C[C@@H]2COC[C@]2(CN2CCOCC2)C1`, for which the INHIBITION was determined as 65.9%.

With `COc1cccc(OC)c1CC(=O)NC(C#N)c1ccsc1` (stereo not given), the INHIBITION turned out to be 0.0944%.

Take `CCCNC(=O)[C@@H]1CCCN1[C@@H](C(=O)NC)C1CC1`: the INHIBITION is on record as -20.8%.

With `CC(C)Nc1ncnc2c1CCN(C(=O)[C@H]1CCCO1)CC2`, the INHIBITION is -12.2%.

Take `CC(CS(C)(=O)=O)NC(=O)N1CC2(CCCC2)c2ccccc21` (stereo not given): the INHIBITION worked out at -16.1%.

With `CCC(CO)N(Cc1ccccn1)Cc1ccc(-c2ccn[nH]2)s1` (stereo not given), the INHIBITION is reported as 47.2%.

For `Cc1nccc([C@@H]2C[C@@H]3CCN(S(=O)(=O)C4CC4)C[C@H]3O2)n1`, the INHIBITION was -37.9%.

As for `N#Cc1ccc(NCC(=O)Nc2ccn(Cc3cccnc3)n2)cc1`, the INHIBITION worked out at 41.4%.

In the case of `NS(=O)(=O)CC1CCN(c2ncccc2C(F)(F)F)CC1`, the INHIBITION is on record as 20.6%.

As to `Cn1cc(CCNC(=O)NCc2nnc3n2CCC3)cn1`, the INHIBITION came to 59.7%.
